# Experimental data taken from the supplement of paper PMC6555819.
# Experiments:
# Test in all cases: PBM binding z-score (relative to random genomic background probes); higher = stronger binding; sequences stand for … in GC…GCGATTGACAGCGTAGAATGAAGG
# [1] = tested on: RARb homodimer (NR concentration 270 nM)
# Summary of the method: (§1)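 Probes were double-stranded and carried 34-nt variable regions with direct-repeat seeds, single-nucleotide variants, half-site ablations and random human genomic background sequences, printed on custom Agilent 4×180K protein-binding microarrays. Arrays were incubated 1 h with ligand-free nuclear receptor dimers in PBS pH 7.4, 2% milk, 0.02% Triton X-100, 1 mM DTT, 0.2 mg/mL BSA and 0.4 mg/ml salmon testes DNA. Antibodies against each partner (one per run) detected binding, and scanned fluorescence was regression-normalized. Binding z-scores use the random background probes as reference.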
# [2] = tested on: RARg:RXRa (NR concentration 270 nM, RXRa partner concentration 90 nM)
# Summary of the method: as §1
# [3] = tested on: RARg homodimer (NR concentration 270 nM)
# Summary of the method: as §1
# [4] = tested on: RXRa DBDmut IVT, anti-RXR (DBD mutation: RXRa K156A/R161A, NR concentration 90 nM)
# Summary of the method: as §1
# [5] = tested on: RXRa homodimer (NR concentration 180 nM)
# Summary of the method: as §1
# [6] = tested on: THRa:RXRa (NR concentration 90 nM, RXRa partner concentration 90 nM)
# Summary of the method: as §1
# [7] = tested on: THRa homodimer (NR concentration 90 nM)
# Summary of the method: as §1
# [8] = tested on: VDR:RXRa (NR concentration 270 nM, RXRa partner concentration 90 nM)
# Summary of the method: as §1
# [9] = tested on: VDR homodimer (NR concentration 270 nM)
# Summary of the method: as §1
Sequence,PBM binding z-score [1],PBM binding z-score [2],PBM binding z-score [3],PBM binding z-score [4],PBM binding z-score [5],PBM binding z-score [6],PBM binding z-score [7],PBM binding z-score [8],PBM binding z-score [9]
TCTAGTTGGTCACGGAGGCCACACACGACGGGTA,2.01,1.65,2.06,0.633,1.06,0.977,0.377,2.19,0.2
CGAACTGGGTCAAGGACAGTGAATCTCCGCACGC,2.55,3.53,3.36,0.955,2.54,2.76,1.56,1.46,0.325
GCAGACAGGTCAAACGCAGGTAACTCAGGGTGGC,2.7,5.58,4.53,2.16,4.65,3.23,-0.195,3,0.795
CAAACTCGGTCACGAAAGGTCAAAGTCGAATGAC,5.24,7.03,7.47,1.9,7.26,4.47,1.09,5.86,3.28
ATACCAAGGTGATAGTGAGGTCGTTGATACTAAC,1.84,2.12,0.961,0.897,1.84,3.3,2.49,3.69,3.15
TCTTGTAGATCAACGGGAGGTTAAGAAAGATCGA,0.654,1.49,0.307,0.748,1.06,1.11,-0.165,0.477,-0.124
GTACCAAGTTGAATAGGTCGTTGATGAGTAGGCG,0.758,0.982,0.525,0.103,0.719,0.151,-0.492,0.387,0.477
CCTACTGGGCCATCAGTTCATTGATATCAACGTT,0.932,0.31,0.439,0.88,-0.0335,0.411,0.333,1.13,3.3
ATCTCTAGGTAAGACACAGTTCAGTGAAGAACGC,1.33,0.686,0.694,0.59,0.755,0.849,0.689,1.14,1.37
TAGCCTAGGTCAGATCGGGCCAGCATACGCTATA,2.06,2.68,3.52,-0.834,1.72,4.27,0.0653,0.584,-0.746
CCAAACAGGTGAGAAGGTAACTCAGCCTCGATTA,0.453,0.434,0.256,-0.0242,0.335,0.199,0.0192,-0.0119,-0.08
CCTACTGGGCCAAGGTGATTGATCAGTCAAAGCA,-0.085,-0.199,-0.0733,-1.43,-0.57,0.355,-0.015,-0.746,-0.782
CGTCCAAGGTCAGAGAGGTCAGCGAATGCCGAGT,5.53,6.82,7.65,3.12,6.52,4.47,2.86,7.48,5.7
CCGCCTAGGTCAGGGCCAGTATAGGAGGAACGTT,2.62,2.86,3.33,-0.193,1.74,2.2,0.59,0.294,-0.22
TAGCCTAGGTCATTGGGCCAGTGTAGTACGCATC,3,3.57,4.14,1.61,2.7,2.94,0.8,2.12,1.07
GCATATAGGTAATAAAAGGTGAAAGTCCGATTGT,1.63,0.972,0.621,0.496,1.53,2.61,-0.141,0.675,0.166
GCTATTAGTTGAAAGGGCGACCGAATGATTCTCG,0.767,0.148,0.219,0.775,0.22,-0.155,-0.468,-0.17,0.16
ATCTCTAGGTAAGACTCAGTTCAGTGATGAACGC,0.637,0.588,0.547,0.656,0.315,0.739,0.755,0.927,1.4
CCGCGGAGGACAACAGGAGGTCAGAGCTGCCAGA,3.47,3.63,3.65,0.503,1.98,2.83,1.18,1.8,1.55
AGAATGAGGTTAAGATCAGGGAAACAGAATACAT,0.9,2.17,1.52,0.973,2.58,2.67,0.768,1.19,0.379
CCTACTGGGCCAACGGTCATTGATTCCAATGCTC,1.45,0.293,0.841,-0.454,-0.191,-0.306,-0.382,-0.502,-0.141
AGAACGAGGGCACGCTGAGGTGATAGCAGAGTAG,1.66,2.8,2.65,1.51,1.77,3.45,1.21,1.78,1.04
ACTAGCAGGCCAAGTTTGGGTCTCTCAAACAAAG,0.00651,-0.231,-0.0296,-0.0597,-0.754,-0.042,-0.533,-0.766,-0.181
CTACCAAGGTGATCAAGGTCGTTGATTACTATTC,1.47,0.906,0.808,1.42,1.11,2.71,1.55,5.3,2.33
CCTTACGGGTCACTGACAGGTTATAGCTTTTGGA,3.45,5.62,4.37,1.64,4.7,2.82,0.24,3.56,0.718
CTCGAAAGGTCGTGCTCAGCTGAGTATACCAAAC,2.34,4.28,3.82,2.32,4.89,2.19,-0.199,3.17,0.89

Sequence,PBM binding z-score [1],PBM binding z-score [2],PBM binding z-score [3],PBM binding z-score [4],PBM binding z-score [5],PBM binding z-score [6],PBM binding z-score [7],PBM binding z-score [8],PBM binding z-score [9]
TAGCCTAAGTCAGATCGGGCCAGTATACGCTATA,-0.342,-0.329,-0.306,-0.669,-0.25,1.43,-0.221,-0.662,-0.691
ACTAGCACGCCAAGGGTCACTCAAGATTAGTCCG,3.93,3.88,3.91,1.02,3.73,2.86,0.515,2.97,1.49
CATACAGGGTGAGCTAGGCCAGAGTAGGGACGGC,0.342,0.54,0.662,-1.01,0.302,0.989,0.182,-0.189,-0.497
AGAATGAGCTTAAGATCAGGGAAACAGAATACAT,-0.611,-0.159,0.233,-0.641,-0.0967,-0.123,-0.875,-0.396,-0.392
CCTATTAGTTGACCATAAGTGCAACCGAAGCTCG,1.59,0.741,0.841,1.18,0.751,0.954,1.18,1.31,1.81
ATCTCTAGGTAACCAAATTCAGTGAATGCCGAAC,0.339,0.22,0.428,0.324,0.301,0.659,0.778,0.296,0.572
TCTAGTTGGTCTCGGAGGTCACACACGACGGGTA,4.01,3.75,3.47,1.15,4.16,3.65,2.74,3.75,2.48
CCTCGGAGGACAACAGGGGGTCAGAGCTGCCAGA,3.52,4.25,3.49,0.19,3.24,3.27,1.04,3.17,1.28
CCTAGTTGGTCAGGAGGTAACACACCGGATATGA,1.01,0.732,0.881,-0.282,0.455,0.766,0.712,0.461,0.75
TCATATAGGTATAAGGTGAAAGTCGGTGTGGTAA,1.17,0.768,0.521,1.77,1.35,2.68,2.4,1.06,0.494
AGAACGAGGCCAATGAGTTGATAGCACGGGTGGC,0.127,0.169,0.718,1.01,0.286,0.223,0.00356,3.09,1.71
ATAGACAGGTGATGAAGGTAACTCAGGCTATCAT,0.392,0.0804,0.356,-0.779,0.265,0.901,0.156,0.166,-0.14
CGTCAAACTTCAAGGTAACGTAACAGAAAGCAGC,0.274,0.163,0.537,0.306,0.376,1.73,1.11,0.0642,-0.0172
CCTTACGGGTCACTGACAGGTGATAGCATTTGGA,3.85,5.63,4.84,2.09,6.14,3.23,0.557,4.2,1.31
CCTACTGGGCCATCAGGTCATTCATATCAACGTT,2.53,1.94,1.92,0.469,1.3,3.03,3.02,1.67,2.34
AGTCAAAGTTCAGTACGAGGTAACGTAAAGCACG,3.01,4.32,4.54,3.09,2.66,3.64,1.21,2.89,2.62
CCGACTGGGGCAAAGGTTAACATACTCAGTACGA,2.4,4.1,2.03,0.365,3.89,2.19,-0.145,2.2,0.335
TGAATGAGGTTAAAAGATCAGGGAACGTTGCAAA,0.578,2.56,1.18,0.605,2.79,1.83,-0.00624,1.45,0.327
CATACAGGGTCAGGTAGGCCAGAGTAGGGACGGC,3,4.2,4.14,0.816,4.12,2.93,0.964,3.35,1.14
CCAGACAGGTGAGAAGGAAACTCAGCCTCGATTA,-0.0325,0.209,0.469,-0.203,0.154,-0.307,0.13,-0.211,-0.0277
TGAATGAGCTTAAAGATCAGGGAACGTGGCGTCG,-0.993,-0.123,-0.307,-1.41,0.0598,-0.475,-0.628,-0.548,-0.391
GCAGACAGGTGGAACGCAGGTAACTCAGGGTGGC,-0.721,-0.378,-0.569,-0.849,-0.144,0.751,-0.601,-0.675,-0.591
CGTCCAAGGTCAGCAGGTCTGTGAAAGCGACGTG,3.23,5.26,6.07,2.62,3.69,3.45,1.82,4.69,1.65
CAAACTAGGTCAAAGGTCAAATTCGAGCCAACCA,4.86,8.92,7.49,3.06,10.2,4.77,1.67,6.75,3.08
TCGACTAGGTTAGTCGGGGCATTCAGCCAACATA,0.379,-0.0311,-0.0411,0.284,-0.049,1.1,-0.279,1.81,0.492
CGTACAAGGTCAAGGTCAGTGAAAGAGACTCGAA,5.35,6.85,7.48,3.82,6.83,4.45,3.84,4.98,3.49
